Assay outcomes deposited in PubChem by several laboratories.
This is a sample that favours compounds with a hit; in the whole collection about 1.9% have one here.
ZTA DNA inh – ZTA (EBV) inhibition in EBNA-1 counter-screen. P03206. 0.15% of 320,000 active. AID 2234. ZTA-DNA binding, fluorescence polarization. inhibition, % at 11 µM; in the data active means inhibition above about 33%
aDG glyco act – activators of alpha-DG glycosylation, primary screen, uHTS, Pro5-aDG cells, AlphaScreen; activation, % at 10 µM; 0.22% of 360,000 active; alpha-DG glycosylation AlphaScreen (IIH6); 0% Pro5, 100% B10-LARGE cell signal;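 active means activation of at least 8% versus controls, or a plate z-score of at least 8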;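 further: Pro5 are CHO cells carrying HIG-tagged alpha-DG that lacks glycosylation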
PG9 binder – binders of HIV-1 gp120 antibody PG9, primary screen, biochemical, TR-FRET; inhibition, % at 6.7 µM; AID 624416, 2012; HIV-1 gp120 / PG9 antibody interaction; 0.43% of 360,000 active; TR-FRET gp120-PG9 antibody binding; in the data active means inhibition above about 8.5%
Rev-erbA mod – modulators of Rev-erb alpha DNA binding, primary screen, biochemical, FITC-DNA, fluorescence polarization, uHTS | Nuclear receptor subfamily 1 group D member 1 (Homo sapiens), P20393 | Rev-erbα–FITC-DNA binding, 90 min | activity, % at 10 µM | 0.79% of 370,000 active | AID 1259318, 2017;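 active means activity above about 14%, limit read from the data; passing the limit was not always enough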;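 further: 0% = DMSO wells with 35 nM protein and 100% = DMSO wells with 750 nM protein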
Target sequence (P20393 whole entry, looked up): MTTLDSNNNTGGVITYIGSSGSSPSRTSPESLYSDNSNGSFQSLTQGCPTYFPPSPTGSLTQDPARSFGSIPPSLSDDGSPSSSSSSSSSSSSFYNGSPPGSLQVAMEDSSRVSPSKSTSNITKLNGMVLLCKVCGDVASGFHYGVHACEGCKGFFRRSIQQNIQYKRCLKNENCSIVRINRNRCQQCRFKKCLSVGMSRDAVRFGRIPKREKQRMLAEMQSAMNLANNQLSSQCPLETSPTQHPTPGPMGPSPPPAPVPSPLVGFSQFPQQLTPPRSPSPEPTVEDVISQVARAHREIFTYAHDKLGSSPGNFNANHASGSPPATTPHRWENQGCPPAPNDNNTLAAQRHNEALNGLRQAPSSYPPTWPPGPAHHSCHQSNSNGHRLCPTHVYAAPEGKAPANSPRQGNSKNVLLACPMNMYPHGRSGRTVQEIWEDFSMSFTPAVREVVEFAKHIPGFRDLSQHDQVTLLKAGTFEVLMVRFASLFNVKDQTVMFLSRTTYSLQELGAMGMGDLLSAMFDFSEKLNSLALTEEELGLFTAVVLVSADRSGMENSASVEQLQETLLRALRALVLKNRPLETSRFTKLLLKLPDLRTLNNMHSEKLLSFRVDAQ
p47phox inh – p47phox/p22phox peptide binding inhibitors, primary screen, biochemical, uHTS, NADPH oxidase regulatory subunit | Neutrophil cytosol factor 1 (Homo sapiens), P14598 | fluorescence polarization, 2 h | inhibition, % at 24.7 µM | 0.53% of 220,000 active | AID 1274, 2008;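 active means inhibition above about 30%, limit read from the data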;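 further: 0% = p47phox with labelled peptide and 100% = labelled peptide alone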
EBNA-1 inhibitor – EBNA-1 DNA-binding inhibitors, primary screen, biochemical, fluorescence polarization. 0.34% of 300,000 active. AID 1950, 2009. inhibition, % at 14.8 µM; in the data active means inhibition above about 28%
EBNA-1 confirm – EBNA-1 DNA-binding inhibitors, retest, confirmation, biochemical, fluorescence polarization, triplicate. shares compounds with EBNA-1 inhibitor. Recombinant EBNA-1 DBD, Cy5-DNA fluorescence polarization. inhibition, % at 14.8 µM. 35% of 830 active. AID 2292, 2010;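 active means mean inhibition across replicates above a set limit taken from the earlier primary screen, cut at about 28% in these data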;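 further: plate controls were EBNA-1 protein with DMSO for no effect and wells lacking EBNA-1 for full effect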
ZTA DNA inh trip – EBV Zta DNA binding inhibitors, counter-screen for EBNA-1 inhibitor project, biochemical, fluorescence polarization, triplicate. shares compounds with EBNA-1 inhibitor. Zta-ZRE DNA binding, Cy5 fluorescence polarization. inhibition, % at 11.1 µM. 830 tested, under 10 active;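 active means mean inhibition over triplicates above a set limit taken from the primary EBNA-1 screen, cut at about 37% in these data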;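 further: purified full length Zta protein with Cy5 labeled ZRE DNA probe; 0% = Zta with DMSO and 100% = wells lacking Zta protein; inhibitors lower polarization by freeing the labeled DNA probe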
Zta DNA confirm – EBV Zta binding to ZRE DNA, inhibitors, confirmation, biochemical, fluorescence polarization, triplicate; 30% of 320 active; inhibition, % at 11.1 µM; shares compounds with ZTA DNA inh;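 active means mean inhibition across triplicate runs above the hit threshold derived for the original primary screen, cut at about 33% in these data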;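 further: 0% = Zta with DMSO and 100% = wells lacking Zta protein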
EBNA1 counter – EBNA-1 DNA-binding inhibition, counter-screen for ZTA inhibitor project, biochemical, fluorescence polarization | 320 tested, under 10 active | shares compounds with ZTA DNA inh | inhibition, % at 14.8 µM | AID 2362, 2010; call rule not given here
The depositor's hits bear a star; x = no result shown.

SMILES	ZTA DNA inh	aDG glyco act	PG9 binder	Rev-erbA mod	p47phox inh	EBNA-1 inhibitor	others
CCC(C)N1C(=O)/C(=C/c2ccc3c(c2)CCN3CCCCl)C(=O)NC1=S (configuration not stated)	7	0	0	-2	38*	3
Cc1cccc(N=Cc2c(O)n(-c3ccccc3C)c(=O)[nH]c2=O)c1	13	0	0	-3	-27	6
Cc1cccc(N2C(=O)NC(=O)/C(=C\c3ccc4c(c3)CCCN4Cc3ccccc3)C2=O)c1	2	0	0	-1	-272	5
C=CCn1c(O)c(C(CC)=Nc2ccc3c(c2)CCC3)c(=O)[nH]c1=O	-10	2	-1	-4	-7	-8
CCN(CC)P(=O)(NC(=O)C(Cl)(Cl)Cl)N(CC)CC.[Cl-].[Cl-].[Cl-].[Nd+3]	-12	0	0	-13	33*	-8
O1[As]2O[As]3O[As]1O[As](O2)O3	x	x	x	-8	x	x
O=c1[nH]c(=S)n(-c2ccccc2F)c(O)c1C=Nc1ccc(N2CCOCC2)cc1	45*	0	-2	-2	-55	13
CN1C(=O)C(=Cc2sc(=O)n(-c3ccccc3)c2N2CCCCC2)C(=O)N(C)C1=O	x	0	-2	-6	83*	x
O=c1cccc2n1C[C@H]1CNC[C@H]2C1	x	x	x	-2	x	x
COC(C)(C)CCC[C@H](C)C/C=C/C(C)=C/C(=O)OC(C)C	x	x	x	-8	x	x
Cc1nc2ccccc2c(=O)n1-c1ccncc1	0	0	-2	-8	-5	4
C=CCn1c(O)c(C(CC)=Nc2ccc(N(C)C)cc2)c(=O)[nH]c1=O	138*	0	-8	5	3	127*
OCC[n+]1c2ccccc2nc2ccc(N3CCOCC3)cc21	115*	0	-35	-4	155*	84*
Cc1ccccc1-n1c(CF)nc2ccc(N)cc2c1=O	x	x	x	-1	x	x
Cc1c2ccncc2c(C)c2c1[nH]c1ccccc12	5	0	x	x	95*	-6
CNC(=S)NC1CC2CCCC(C1)N2CC(C)C (configuration not stated)	-5	0	-1	-1	40*	-2
O=c1[nH]c(=S)n(-c2ccc(Br)cc2)c(O)c1C=Nc1ccc(N2CCOCC2)cc1	6	0	-3	-14	-79	5
Cc1ccccc1-n1c(O)c(C=Nc2ccc(N(C)C)cc2)c(=O)[nH]c1=O	172*	0	-10	4	-25	43*
Cc1nn(Cc2ccccc2)c(Cl)c1C(=O)OCC(=O)Nc1cccc2ccccc12	6	0	-1	6	-25	61*	EBNA-1 confirm=15;ZTA DNA inh trip=-6
CCc1ccc(NC(=O)C(C)OC(=O)c2c(C)nn(Cc3ccccc3)c2Cl)cc1 (configuration not stated)	8	0	-2	0	9	3
Cc1cc(/C=C2\C(=O)NC(=O)N(c3ccccc3F)C2=O)c(C)n1-c1cc(C(=O)O)cc(C(=O)O)c1	33*	0	-3	9	x	-2	Zta DNA confirm=60*;EBNA1 counter=3
Cc1nn(Cc2ccccc2)c(Cl)c1C(=O)OC(C)C(=O)Nc1ccc(F)cc1Cl (configuration not stated)	-5	0	1	-1	-7	122*	EBNA-1 confirm=129*;ZTA DNA inh trip=-11
Oc1ccc2c3c1O[C@@H]1[C@@H](O)CC[C@@]4(O)[C@@H](C2)N(CC2CCC2)CC[C@]314	x	x	x	8	x	x
CC(=O)O[C@H]1C[C@H](O[C@H]2[C@@H](O)C[C@H](O[C@H]3[C@@H](O)C[C@H](O[C@H]4CC[C@@]5(C)C(CCC6C5C[C@@H](O)[C@]5(C)[C@@H](C7=CC(=O)OC7)CC[C@]65O)C4)O[C@@H]3C)O[C@@H]2C)O[C@H](C)[C@H]1O[C@@H]1O[C@H](CO)[C@@H](O)[C@H](O)[C@H]1O (some centres not stated)	x	x	x	0	x	x
C[N+]1(C)C2CC(OC(=O)[C@@H](CO)c3ccccc3)CC1C1OC12 (some centres not stated)	x	x	x	-5	x	x
SMILES	ZTA DNA inh	aDG glyco act	PG9 binder	Rev-erbA mod	p47phox inh	EBNA-1 inhibitor	others
CC12CCC(C(Br)C1=O)C2(C)C (configuration not stated)	x	x	x	1	x	x
Cc1cc(/C=C2\C(=O)NC(=O)N(c3ccc(F)cc3)C2=O)c(C)n1-c1cccc(C(=O)O)c1	3	0	2	0	-10	0
O=C(c1ccc2c(c1)ncn2-c1ccc(F)cc1F)N1CCC2(CC1)OCCO2	12	0	0	6	43*	-6
Cc1nc2ccccc2c(=O)n1-c1ccc(F)cc1	-15	0	1	-1	32*	-1
O=C1NC(=O)N(c2ccccc2)C(=O)/C1=C\c1ccc([N+](=O)[O-])o1	42*	x	x	x	-92	-2
O=C(CCc1ccccc1)N1Cc2cc(N3CCOCC3)ccc2-n2nncc2C1	x	0	1	-2	x	x
CCN(CC)c1ccc(/C=C2\C(=O)NC(=O)N(Cc3ccco3)C2=O)cc1	2	0	-2	4	126*	1
CN1C[C@H](C(=O)N[C@]2(C)C[C@@]3(O)C4CCCN4C(=O)[C@H](Cc4ccccc4)N3C2=O)C=C2c3cccc4[nH]cc(c34)C[C@H]21 (some centres not stated)	x	x	x	5	x	x
CCCCCCNC(=O)N[C@H](Cc1ccc(O)cc1)C(=O)NCCC[C@H]1CN2C(=NC[C@H]2CCC)N1CC1CCC1	-26	x	x	x	60*	-2
Cc1ccccc1N1C(=O)/C(=C/c2ccco2)C(=O)NC1=S	69*	x	x	x	x	110*
C=C1CC2C(CC[C@]3(C)C(=O)CCC23)[C@@]2(C)C=CC(=O)C=C12 (some centres not stated)	x	x	x	-1	x	x
